Laboratory results as given in PubChem BioAssay (NCATS).
Values without a mark were called inactive. Results filed as inconclusive are left out. A call without a number means that no potency is given here. Active and inactive are the calls of the source. Unless noted, calls come from the whole dose curve; as a rule, active = well fitted curve in the direction sought with a large enough effect; inconclusive = small, poorly fitted or top-dose-only effect, or another doubt; inactive = no such curve, though single readings can be large; an effect the other way counts as inactive or inconclusive.

How the values were obtained:
[1] = target: Transient receptor potential cation channel subfamily V member 1 (Homo sapiens) (UniProt Q8NER1); assay: HTS Assay for Compounds that Act as Enhancers of the Vanilloid Receptor 1 (AID 488979); conditions: TRPV1-expressing cells, enhancer of channel activity, stimulated with capsaicin at EC20; series mostly up to 41.7 µM
Transient receptor potential cation channel subfamily V member 1 (Homo sapiens), sequence (Q8NER1 whole entry, looked up): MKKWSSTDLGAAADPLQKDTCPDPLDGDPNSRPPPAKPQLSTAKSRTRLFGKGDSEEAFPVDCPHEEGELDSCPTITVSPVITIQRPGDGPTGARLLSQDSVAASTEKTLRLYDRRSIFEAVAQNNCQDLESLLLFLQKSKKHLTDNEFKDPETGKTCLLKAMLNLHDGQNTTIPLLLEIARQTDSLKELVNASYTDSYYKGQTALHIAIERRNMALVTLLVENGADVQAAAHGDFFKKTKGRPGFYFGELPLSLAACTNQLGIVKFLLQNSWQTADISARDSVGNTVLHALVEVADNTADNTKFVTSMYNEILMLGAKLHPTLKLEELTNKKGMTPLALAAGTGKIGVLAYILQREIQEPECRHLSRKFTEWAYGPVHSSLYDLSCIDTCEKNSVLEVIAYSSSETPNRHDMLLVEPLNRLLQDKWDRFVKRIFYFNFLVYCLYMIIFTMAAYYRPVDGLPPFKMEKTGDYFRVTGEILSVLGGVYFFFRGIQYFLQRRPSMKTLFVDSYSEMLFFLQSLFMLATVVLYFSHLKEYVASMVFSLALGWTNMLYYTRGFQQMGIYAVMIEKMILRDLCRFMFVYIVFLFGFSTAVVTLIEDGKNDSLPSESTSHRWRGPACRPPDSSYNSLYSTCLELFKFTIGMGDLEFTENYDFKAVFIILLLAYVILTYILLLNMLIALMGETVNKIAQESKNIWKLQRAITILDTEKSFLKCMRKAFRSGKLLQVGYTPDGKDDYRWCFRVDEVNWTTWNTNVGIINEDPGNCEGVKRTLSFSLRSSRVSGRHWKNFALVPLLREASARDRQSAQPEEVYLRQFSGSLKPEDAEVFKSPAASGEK
In short: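 TRPV1 cells loaded with Fluo-8 calcium dye; compound added and Ca2+ signal (ex 480/em 520 nm) followed 3 min, then capsaicin at EC20 added and read 2 more min to detect enhancement.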

[2] = target: Thyrotropin receptor (Homo sapiens) (UniProt P16473); assay: qHTS Assay for Antagonists of the Thyroid Stimulating Hormone Receptor (AID 488980); conditions: TSHR-expressing cells, cAMP antagonist read-out; series mostly up to 57.5 µM
Thyrotropin receptor (Homo sapiens), sequence (P16473 whole entry, looked up): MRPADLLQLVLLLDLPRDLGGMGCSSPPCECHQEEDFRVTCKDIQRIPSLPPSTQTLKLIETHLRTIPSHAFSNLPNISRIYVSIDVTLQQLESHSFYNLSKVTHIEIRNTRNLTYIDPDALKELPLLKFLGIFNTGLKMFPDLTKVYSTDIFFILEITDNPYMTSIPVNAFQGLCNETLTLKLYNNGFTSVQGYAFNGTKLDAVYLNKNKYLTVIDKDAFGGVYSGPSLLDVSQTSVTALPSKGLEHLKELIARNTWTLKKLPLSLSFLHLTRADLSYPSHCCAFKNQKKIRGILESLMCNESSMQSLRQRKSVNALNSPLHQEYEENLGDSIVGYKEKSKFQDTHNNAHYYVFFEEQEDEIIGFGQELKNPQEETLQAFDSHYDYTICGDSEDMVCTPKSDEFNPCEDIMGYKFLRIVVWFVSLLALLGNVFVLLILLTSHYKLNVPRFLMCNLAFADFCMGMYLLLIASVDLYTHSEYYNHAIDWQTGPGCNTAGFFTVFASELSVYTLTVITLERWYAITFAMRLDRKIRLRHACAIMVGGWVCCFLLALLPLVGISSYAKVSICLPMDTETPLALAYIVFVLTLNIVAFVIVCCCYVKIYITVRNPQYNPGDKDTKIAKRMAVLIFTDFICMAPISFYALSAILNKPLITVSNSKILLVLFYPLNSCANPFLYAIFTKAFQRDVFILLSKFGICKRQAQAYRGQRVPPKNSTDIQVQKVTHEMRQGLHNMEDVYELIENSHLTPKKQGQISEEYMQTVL
In short: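 Inhibition of TSH-stimulated cAMP accumulation was quantified by homogeneous time-resolved FRET in TSHR-transfected HEK293 cells. Agonist: TSH, 4 nM final (EC80).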

[3] = target: D(1A) dopamine receptor (Homo sapiens) (UniProt P21728); assay: HTS Assay for Allosteric Agonists of the Human D1 Dopamine Receptor: Primary Screen for Agonists (AID 488981); conditions: Inducible HEK293 T-REx D1 cells, calcium-flux fluorescence, 180 s kinetic; series mostly up to 41.8 µM
D(1A) dopamine receptor (Homo sapiens), sequence (P21728 whole entry, looked up): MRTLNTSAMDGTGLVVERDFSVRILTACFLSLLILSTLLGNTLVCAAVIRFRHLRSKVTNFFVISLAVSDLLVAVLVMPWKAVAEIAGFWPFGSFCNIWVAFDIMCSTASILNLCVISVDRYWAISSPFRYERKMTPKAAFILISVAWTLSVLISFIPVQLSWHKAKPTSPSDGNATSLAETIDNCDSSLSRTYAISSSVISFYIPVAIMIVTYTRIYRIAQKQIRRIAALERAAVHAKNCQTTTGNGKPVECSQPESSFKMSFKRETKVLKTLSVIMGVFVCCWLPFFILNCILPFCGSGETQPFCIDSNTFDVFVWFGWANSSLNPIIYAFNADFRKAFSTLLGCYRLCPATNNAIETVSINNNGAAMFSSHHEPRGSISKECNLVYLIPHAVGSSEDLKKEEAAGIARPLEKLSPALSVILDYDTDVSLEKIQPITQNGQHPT
In short: (§1)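 Tetracycline-induced HEK293 Trex D1 cells with forced coupling to calcium, loaded with no-wash calcium dye; kinetic fluorescence read 180 s after compound addition for agonism, then a further 180 s after an EC20 dopamine challenge for potentiation.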

[4] = target: D(1A) dopamine receptor (Homo sapiens) (UniProt P21728); assay: HTS Assay for Allosteric Agonists of the Human D1 Dopamine Receptor: Primary Screen for Potentiators (AID 488982); conditions: HEK293 T-REx D1 inducible cells, calcium flux, kinetic fluorescence; series mostly up to 8.37 µM
In short: as §1

[5] = target: D(1A) dopamine receptor (Homo sapiens) (UniProt P21728); assay: HTS Assay for Allosteric Agonists of the Human D1 Dopamine Receptor: Primary Screen for Antagonists (AID 488983); conditions: D1 receptor cell assay, antagonist mode, qHTS titration; series mostly up to 41.8 µM;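 note: calcium flux response to an EC80 dopamine challenge measured with no-wash dye; nearly all actives have a fitted effect of over 65% in size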; note: potency is the fitted concentration of half-maximal effect
In short: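 Tetracycline-induced HEK293 T-REx D1 line, force-coupled to calcium flux, read with no-wash calcium dye. Compound added after 10 s baseline, read 180 s for agonism, then EC80 dopamine added and read a further 180 s.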

[6] = target: ATPase family AAA domain-containing protein 5 (Homo sapiens) (UniProt Q96QE3); assay: Validation screen for small molecules that inhibit ELG1-dependent DNA repair in human embryonic kidney (HEK293T) cells expressing luciferase-tagged ELG1 (AID 493107); conditions: HEK293T ELG1-luciferase level, luminescence, 5-fluorouridine co-treatment, 16 h; series mostly up to 46.1 µM; note: nearly all actives have a fitted effect of over 70% in size; note: potency is the fitted concentration of half-maximal effect
ATPase family AAA domain-containing protein 5 (Homo sapiens), sequence (Q96QE3 whole entry, looked up, the tested form may be a part): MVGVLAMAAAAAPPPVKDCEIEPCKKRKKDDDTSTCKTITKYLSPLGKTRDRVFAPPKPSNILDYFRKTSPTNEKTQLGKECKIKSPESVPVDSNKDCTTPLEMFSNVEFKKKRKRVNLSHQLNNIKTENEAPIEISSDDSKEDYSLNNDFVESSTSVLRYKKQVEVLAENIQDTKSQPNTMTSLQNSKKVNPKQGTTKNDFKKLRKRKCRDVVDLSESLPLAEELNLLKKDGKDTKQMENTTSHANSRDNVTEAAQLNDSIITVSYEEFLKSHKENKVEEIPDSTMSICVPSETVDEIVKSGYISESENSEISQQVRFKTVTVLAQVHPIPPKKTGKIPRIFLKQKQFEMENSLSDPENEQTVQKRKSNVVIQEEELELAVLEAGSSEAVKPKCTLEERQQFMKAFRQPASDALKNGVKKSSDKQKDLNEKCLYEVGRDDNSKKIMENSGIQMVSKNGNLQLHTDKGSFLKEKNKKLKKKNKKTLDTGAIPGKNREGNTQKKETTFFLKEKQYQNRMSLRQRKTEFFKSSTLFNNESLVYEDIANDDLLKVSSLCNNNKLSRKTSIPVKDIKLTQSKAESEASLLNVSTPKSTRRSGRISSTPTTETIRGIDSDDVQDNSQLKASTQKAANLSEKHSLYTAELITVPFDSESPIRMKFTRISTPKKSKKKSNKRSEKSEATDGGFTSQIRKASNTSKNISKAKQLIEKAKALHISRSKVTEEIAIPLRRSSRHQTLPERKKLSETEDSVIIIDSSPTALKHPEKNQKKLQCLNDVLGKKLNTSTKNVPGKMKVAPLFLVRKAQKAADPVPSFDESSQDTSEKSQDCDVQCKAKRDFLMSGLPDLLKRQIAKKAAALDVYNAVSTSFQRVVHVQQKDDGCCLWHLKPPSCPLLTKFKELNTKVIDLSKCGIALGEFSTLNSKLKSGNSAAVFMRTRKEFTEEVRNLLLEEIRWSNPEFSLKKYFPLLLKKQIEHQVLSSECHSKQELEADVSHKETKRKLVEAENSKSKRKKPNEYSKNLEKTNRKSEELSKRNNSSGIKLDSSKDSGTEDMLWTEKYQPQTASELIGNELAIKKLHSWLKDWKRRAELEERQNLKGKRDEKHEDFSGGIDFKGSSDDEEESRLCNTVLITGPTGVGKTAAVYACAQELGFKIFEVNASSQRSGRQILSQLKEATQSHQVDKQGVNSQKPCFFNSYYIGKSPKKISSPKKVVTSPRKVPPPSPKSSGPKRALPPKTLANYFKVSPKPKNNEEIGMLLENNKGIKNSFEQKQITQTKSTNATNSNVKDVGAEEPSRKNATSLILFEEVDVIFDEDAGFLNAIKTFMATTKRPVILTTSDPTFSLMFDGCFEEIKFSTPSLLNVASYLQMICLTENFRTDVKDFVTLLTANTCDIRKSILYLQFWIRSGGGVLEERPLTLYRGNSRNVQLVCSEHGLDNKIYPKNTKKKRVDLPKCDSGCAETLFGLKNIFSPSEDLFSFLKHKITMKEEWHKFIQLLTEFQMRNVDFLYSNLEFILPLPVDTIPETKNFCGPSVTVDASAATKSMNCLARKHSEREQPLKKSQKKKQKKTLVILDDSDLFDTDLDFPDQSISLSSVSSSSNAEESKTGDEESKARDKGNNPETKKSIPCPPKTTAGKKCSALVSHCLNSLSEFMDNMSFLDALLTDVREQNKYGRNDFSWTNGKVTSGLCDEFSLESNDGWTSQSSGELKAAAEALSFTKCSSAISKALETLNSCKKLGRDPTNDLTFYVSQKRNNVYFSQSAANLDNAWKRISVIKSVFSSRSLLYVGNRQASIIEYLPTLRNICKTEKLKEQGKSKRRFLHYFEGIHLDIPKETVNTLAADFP
In short: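 HEK293T cells expressing luciferase-tagged ELG1, 2,000 per well, treated with 5-fluorouridine plus compound for 16 h at 37 C. ONE-Glo luminescence after 30 min at room temperature reports ELG1 reporter level.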

[7] = target: Thyrotropin-releasing hormone receptor (Homo sapiens) (UniProt P34981); assay: qHTS for Small Molecule Agonists and Allosteric Enhancers of Human TRH Receptor: Validation Screen for Agonists (AID 493127;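 active = calcium activation more than 3 SD above the typical response in the agonist read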); conditions: TRH receptor agonist cell assay; at 2 µM; hits give high values
Thyrotropin-releasing hormone receptor (Homo sapiens), sequence (P34981 whole entry, looked up): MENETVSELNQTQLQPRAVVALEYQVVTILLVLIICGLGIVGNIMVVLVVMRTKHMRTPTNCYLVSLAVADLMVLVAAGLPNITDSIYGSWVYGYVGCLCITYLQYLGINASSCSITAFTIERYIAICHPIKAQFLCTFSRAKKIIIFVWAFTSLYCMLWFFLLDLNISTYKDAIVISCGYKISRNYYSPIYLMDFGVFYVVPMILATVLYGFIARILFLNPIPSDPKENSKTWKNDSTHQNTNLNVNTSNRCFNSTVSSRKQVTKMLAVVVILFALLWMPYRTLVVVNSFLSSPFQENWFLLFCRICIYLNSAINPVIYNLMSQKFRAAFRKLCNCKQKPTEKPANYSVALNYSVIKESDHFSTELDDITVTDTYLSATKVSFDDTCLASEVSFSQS
In short: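 TRHR cells loaded with fluo-8 calcium dye; FDSS kinetic fluorescence (Ex 480/Em 530) read at 1 s/cycle after 23 nL compound addition. Agonist-mode calcium response recorded before the 10 nM TRH (EC20) addition.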

[8] = Validation screen for small molecules that induce genotoxicity in human embryonic kidney (HEK293T) cells expressing luciferase-tagged ELG1 (AID 493106); conditions: luminescence; series mostly up to 46.1 µM
In short: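 HEK293T cells expressing luciferase-tagged ELG1, 2,000 cells/well, exposed to compound 16 hr at 37 °C, 5% CO2. Luciferase read after ONE-Glo, 30 min at room temperature; increased signal indicates genetic stress.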

[9] = target: ATP-dependent 6-phosphofructokinase (Trypanosoma brucei brucei) (UniProt O15648); assay: qHTS Assay to Find Inhibitors of T. brucei phosphofructokinase: hit validation (AID 492961);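 note: luminescence reports ADP formed as PFK phosphorylates fructose-6-phosphate with ATP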; conditions: T. brucei PFK, ADP-Glo luminescence; series mostly up to 51.4 µM
ATP-dependent 6-phosphofructokinase (Trypanosoma brucei brucei), sequence (O15648 whole entry, looked up): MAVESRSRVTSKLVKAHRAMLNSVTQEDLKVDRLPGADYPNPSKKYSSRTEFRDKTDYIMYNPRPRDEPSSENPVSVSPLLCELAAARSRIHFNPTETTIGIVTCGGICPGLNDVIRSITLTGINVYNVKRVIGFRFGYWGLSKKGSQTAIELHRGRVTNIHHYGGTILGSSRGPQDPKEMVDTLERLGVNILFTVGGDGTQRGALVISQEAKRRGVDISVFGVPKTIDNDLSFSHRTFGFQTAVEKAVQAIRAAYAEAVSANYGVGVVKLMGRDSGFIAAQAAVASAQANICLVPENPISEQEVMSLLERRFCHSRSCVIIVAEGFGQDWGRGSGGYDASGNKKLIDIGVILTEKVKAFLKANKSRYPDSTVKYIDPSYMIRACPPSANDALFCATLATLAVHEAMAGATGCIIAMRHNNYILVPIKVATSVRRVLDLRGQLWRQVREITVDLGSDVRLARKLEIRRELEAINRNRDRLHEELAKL
In short: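 Compounds titrated; %activity normalized to 0x and 1x enzyme controls, curve-fitted. Readout: ADP-Glo luminescence after 45 min room-temperature reaction of 1.25 nM PFK, 0.1 mM ATP, 0.5 mM F6P, pH 8.0.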

SMILES	outcome [1]	outcome [2]	Potency [3]	Potency [4]	Potency [5]	Potency [6]	activation [7] [%]	Potency [8]	outcome [9]
CCN(CC)CCCCCCCCOC(=O)c1cc(OC)c(OC)c(OC)c1	inactive	inactive	inactive	inactive	inactive	inactive	1.25		
COc1cc([C@@H]2c3cc4c(cc3[C@H](O)C3COC(=O)[C@@H]32)OCO4)cc(OC)c1OC (some centres not stated)	inactive	inactive	inactive	inactive	inactive		0.5		
N#C/C(=C\c1ccc(O)c(O)c1)C(=O)NCCc1ccccc1	inactive	inactive	inactive	inactive	inactive	inactive	0.438		
CN(C)C(=O)/N=N/C(=O)N(C)C	inactive	inactive	inactive	inactive	inactive		0.75	inactive	
Cc1ccc2c(c1)C(N1CCN(C)CC1)=Nc1cccnc1N2	inactive	inactive	inactive	inactive	4.47 µM (active)		-0.312	inactive	
C=C(C)C1CC=C(C(=O)O)CC1 (configuration not stated)	inactive	inactive	inactive	inactive	inactive		1.12	inactive	
N[C@H](C(=O)O)c1cc(O)cc(O)c1	inactive	inactive	inactive	inactive		inactive	0.0625	inactive	
Oc1cc2c(cc1O)C(c1ccccc1)CNCC2 (configuration not stated)	inactive	inactive	inactive			inactive	0.938	inactive	
[Li+]	inactive	inactive	inactive		inactive	inactive	1.31	inactive	
CCCCCCCCCCCCCCCCCCOC[C@H](COP(=O)([O-])OCC[N+](C)(C)C)OC	inactive	inactive		inactive	inactive	inactive	0.938		inactive
O=C(N[C@@H](Cc1ccccc1)C(=O)CCl)OCc1ccccc1	inactive	inactive	inactive	inactive		8.2 µM (active)	-3.75	inactive	
C[C@H](NC(=O)/C(C#N)=C/c1ccc(O)c(O)c1)c1ccccc1	inactive	inactive	inactive	inactive		inactive	-3.19	inactive	
